Measurements from PubChem BioAssay (EPA / NIEHS).
Records with an inconclusive call do not appear. More than one record can exist for a structure, and the calls need not agree. The source made the active and inactive calls. Rule for the calls: active = hit-call score of the fitted dose curve at least 0.9, where 1 is the maximum; inconclusive = response in the unintended direction; inactive = score below 0.9.

Key:
[1] = TOX21_p53_BLA_p2_viability: Viability Assessment in the Tox21 HCT-116 p53 Agonism Beta-lactamase Assay, Phase 2 (AID 2283591);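 note: compound exposure lasted 16 h at 37 °C; actives lower the ATP signal meaning cytotoxicity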
In short: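 Cytotoxicity readout: CellTiter-Glo ATP luminescence, 30 min at room temperature, after the beta-lactamase read. Cells were HCT116 exposed 16 h at 37C to compounds pin-transferred at 217-fold dilution from DMSO stocks.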

[2] = molecular target: Cellular tumor antigen p53 (Homo sapiens) (UniProt P04637); assay: TOX21_p53_BLA_p5_ratio: Tox21 HCT-116 p53 Agonism Beta-lactamase Assay, Ratio, Phase 5 (AID 2283599)
In short: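 Beta-lactamase reporter ratio (blue 460 nm over green 530 nm, 405 nm excitation) after 2 h CCF4-AM loading, in HCT-116 cells exposed 16 h at 37 C to compounds pinned at 217-fold dilution. Increases relative to DMSO baseline scored.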

[3] = TOX21_p53_BLA_p4_viability: Viability Assessment in the Tox21 HCT-116 p53 Agonism Beta-lactamase Assay, Phase 4 (AID 2283597);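 note: hits lower the luminescence signal meaning cytotoxicity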
In short: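 Following a 16 h exposure at 37C, the treated HCT116 wells were first read for the FRET ratio. They were then lysed with CellTiter-Glo, and ATP luminescence was recorded after 30 min at room temperature.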

[4] = TOX21_p53_BLA_p5_viability: Viability Assessment in the Tox21 HCT-116 p53 Agonism Beta-lactamase Assay, Phase 5 (AID 2283600)
In short: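 After the 460/530 nm beta-lactamase measurement, the wells received an ATP-detection luciferase reagent; signal was read 30 min later at RT. Compound treatment lasted 16 h on cells pre-incubated 5 h post-seeding.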

[5] = molecular target: Cellular tumor antigen p53 (Homo sapiens) (UniProt P04637); assay: TOX21_p53_BLA_p4_ratio: Tox21 HCT-116 p53 Agonism Beta-lactamase Assay, Ratio, Phase 4 (AID 2283601)
In short: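 Signal is the blue/green (460nm/530nm) ratio of cleaved versus uncleaved CCF4-AM substrate, read after 2 h substrate loading. Cells were HCT116 carrying the p53-responsive beta-lactamase reporter, dosed 16 h at 37C, 5% CO2; CellTiter-Glo measured in parallel.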

[6] = molecular target: Thyroid hormone receptor alpha (Rattus norvegicus) + Thyroid hormone receptor beta (Rattus norvegicus) (UniProt P18113+P63059); assay: TOX21_TR_LUC_GH3_Antagonist_Followup: Tox21 GH3 Thyroid Hormone Receptor Antagonism Luciferase Follow-Up Assay (AID 2283942)
In short: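 Confirmatory qHTS, antagonist mode: T3 (1.0 nM final) + test cpd, 15 conc, 92 uM–5nM final, GH3 rat pituitary line, 24 h, 37C. Luc reporter, RLU vs DMSO.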

[7] = molecular target: THRA (gene 7067) (UniProt P10827); assay: TOX21_TRA_COA_Antagonist_Followup_ratio: Tox21 Thyroid Hormone Receptor alpha Antagonism through Coactivator Recruitment Follow-Up Assay, Ratio (AID 2283953)
In short: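 520:495 nm emission ratio (excitation 340 nm) reports fluorescein-SRC-2 peptide recruitment to GST-TRα LBD by TR-FRET with Tb anti-GST antibody. Values were normalized to DMSO (0%) and T3 control wells (100%); loss of signal indicated antagonism.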

[8] = molecular target: THRB (gene 7068) (UniProt P10828); assay: TOX21_TRB_BLA_Antagonist_Followup_ratio: Tox21 Thyroid Hormone Receptor beta Antagonism Beta-lactamase (BLA) Follow-Up Assay, Ratio (AID 2283958)
In short: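 HEK293T cells with a GAL4-TRb LBD fusion and UAS-bla reporter, 3,000 cells/well in phenol red-free DMEM with 2% charcoal-stripped FBS. Exposed 18 h at 37C to 11 concentrations in triplicate; CCF4 460:530 nm ratio after 2 h, DMSO-referenced.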

[9] = molecular target: THRB (gene 7068) (UniProt P10828); assay: TOX21_TRB_COA_Antagonist_Followup_ratio: Tox21 Thyroid Hormone Receptor beta Antagonism through Coactivator Recruitment Follow-Up Assay, Ratio (AID 2283967)
In short: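 Test compound was incubated with 5.0 nM GST-TRβ LBD in 0.10% BSA. Then 200 nM fluorescein-SRC-2 peptide and 2 nM terbium anti-GST antibody were added. TR-FRET (520:495 nm) was measured and normalized to DMSO and T3 controls.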

[10] = TOX21_TR_RXR_BLA_Antagonist_Followup_viability: Viability Assessment in the Tox21 Thyroid Hormone Receptor beta Retinoid X Receptor alpha (RXRa) Antagonism Beta-lactamase (BLA) Follow-Up Assay (AID 2283979)
In short: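 Follow-up compounds (11 concentrations, triplicate) were incubated 16 h at 37C/5% CO2 with HEK293T RXRa-bla cells seeded at 2,500/well in charcoal-stripped-serum medium. ATP content by CellTiter-Glo luminescence gave viability; curves fitted in both directions against DMSO.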

[11] = molecular target: Cellular tumor antigen p53 (Homo sapiens) (UniProt P04637); assay: TOX21_p53_BLA_p2_ratio: Tox21 HCT-116 p53 Agonism Beta-lactamase Assay, Ratio, Phase 2 (AID 2283592)
In short: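 Gain-of-signal p53 agonism was scored from the beta-lactamase FRET ratio (460/530 nm, 405 nm excitation) in HCT116 cells treated 16 h at 37C, 5% CO2, with DMSO serving as negative control and baseline.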

[12] = TOX21_p53_BLA_p3_viability: Viability Assessment in the Tox21 HCT-116 p53 Agonism Beta-lactamase Assay, Phase 3 (AID 2283593);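 note: cells exposed to compound for 16 h before reading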
In short: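 Cellular ATP was quantified by CellTiter-Glo luminescence, read after 30 min at room temperature. Beforehand, HCT116 cells (4000/well) received compound 5 h post-seeding, 217-fold diluted from DMSO, then incubated 16 h at 37C.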

[13] = molecular target: Cellular tumor antigen p53 (Homo sapiens) (UniProt P04637); assay: TOX21_p53_BLA_p3_ratio: Tox21 HCT-116 p53 Agonism Beta-lactamase Assay, Ratio, Phase 3 (AID 2283596)
In short: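 HCT116 p53-bla cells (4000/well) given compound in DMSO (217-fold dilution) after 5 h, incubated 16 h at 37C. CCF4-AM substrate 2 h at room temperature; 460/530 nm emission ratio, gain fitted against DMSO.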

Sequence of Cellular tumor antigen p53 (Homo sapiens) (P04637 whole entry, looked up): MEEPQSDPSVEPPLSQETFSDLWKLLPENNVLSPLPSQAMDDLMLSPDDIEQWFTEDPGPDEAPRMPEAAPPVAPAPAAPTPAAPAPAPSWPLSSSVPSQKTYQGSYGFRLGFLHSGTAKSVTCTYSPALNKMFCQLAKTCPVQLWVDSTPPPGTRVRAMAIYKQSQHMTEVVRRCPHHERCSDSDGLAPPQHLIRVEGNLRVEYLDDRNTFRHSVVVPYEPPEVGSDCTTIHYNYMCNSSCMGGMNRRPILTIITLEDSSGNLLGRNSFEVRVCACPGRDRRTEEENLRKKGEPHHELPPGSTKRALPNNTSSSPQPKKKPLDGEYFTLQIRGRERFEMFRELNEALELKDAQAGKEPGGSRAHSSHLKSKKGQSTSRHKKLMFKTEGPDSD
Sequence of THRB (gene 7068) (P10828 whole entry, looked up, the tested form may be a part): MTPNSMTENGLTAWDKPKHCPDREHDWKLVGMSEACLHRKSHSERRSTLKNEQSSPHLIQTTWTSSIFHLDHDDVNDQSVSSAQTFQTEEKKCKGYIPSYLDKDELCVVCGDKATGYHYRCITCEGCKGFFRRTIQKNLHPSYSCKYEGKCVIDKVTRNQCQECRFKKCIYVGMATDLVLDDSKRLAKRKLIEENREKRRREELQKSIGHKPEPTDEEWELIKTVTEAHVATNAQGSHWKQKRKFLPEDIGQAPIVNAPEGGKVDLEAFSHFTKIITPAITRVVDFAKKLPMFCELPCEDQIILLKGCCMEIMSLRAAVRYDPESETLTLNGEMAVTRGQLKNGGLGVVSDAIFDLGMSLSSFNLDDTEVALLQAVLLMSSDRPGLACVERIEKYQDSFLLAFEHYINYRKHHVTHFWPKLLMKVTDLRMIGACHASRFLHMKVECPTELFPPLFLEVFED
Sequence of THRA (gene 7067) (P10827 whole entry, looked up, the tested form may be a part): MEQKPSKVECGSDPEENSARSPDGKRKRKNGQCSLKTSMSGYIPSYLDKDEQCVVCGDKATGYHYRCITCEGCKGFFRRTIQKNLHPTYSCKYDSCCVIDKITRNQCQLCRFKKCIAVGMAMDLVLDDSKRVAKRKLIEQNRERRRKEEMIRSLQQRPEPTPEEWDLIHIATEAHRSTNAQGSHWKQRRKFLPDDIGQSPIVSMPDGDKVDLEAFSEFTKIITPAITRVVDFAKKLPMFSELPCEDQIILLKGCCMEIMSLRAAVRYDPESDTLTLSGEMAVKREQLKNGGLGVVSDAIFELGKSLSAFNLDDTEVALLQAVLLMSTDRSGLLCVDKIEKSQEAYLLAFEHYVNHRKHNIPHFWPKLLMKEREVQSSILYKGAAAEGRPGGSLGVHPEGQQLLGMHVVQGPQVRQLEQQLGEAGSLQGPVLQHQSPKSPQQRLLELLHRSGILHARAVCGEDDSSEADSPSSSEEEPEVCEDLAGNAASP

O=P(O)(O)C(O)(Cc1cnc2ccccn12)P(=O)(O)O
outcome [1]: inactive | outcome [2]: inactive

CC(C)(C)C(=O)Oc1ccc(S(=O)(=O)Nc2ccccc2C(=O)NCC(=O)O)cc1
outcome [1]: inactive | outcome [3]: inactive | outcome [4]: inactive | outcome [5]: inactive

O=C(O)c1ccc(CO)o1
outcome [1]: inactive | outcome [3]: inactive | outcome [4]: inactive | outcome [5]: inactive

C[C@]12CCC(=O)C=C1CC[C@@H]1[C@@H]2[C@@H](O)C[C@@]2(C)[C@H]1CC[C@]2(O)C(=O)COC(=O)CCC(=O)O
outcome [1]: inactive | outcome [3]: inactive | outcome [4]: inactive | outcome [5]: inactive

NS(=O)(=O)c1cc2c(cc1Cl)NC(CSCc1ccccc1)=NS2(=O)=O
outcome [1]: inactive | outcome [2]: inactive

c1ccc(COCc2ccccc2)cc1
outcome [1]: inactive | outcome [3]: inactive | outcome [2]: inactive | outcome [5]: inactive

CNS(=O)(=O)CCc1ccc2[nH]cc(C3CCN(C)CC3)c2c1
outcome [1]: inactive | outcome [3]: inactive | outcome [4]: inactive | outcome [5]: inactive

Cn1ccc2cc3c(cc21)CCN3C(=O)Nc1cccnc1
outcome [1]: inactive | outcome [3]: inactive | outcome [2]: inactive | outcome [5]: inactive

OC1OC[C@@H](O)[C@H](O)[C@@H]1O (stereo partly drawn)
outcome [1]: inactive | outcome [3]: inactive | outcome [5]: inactive

CS(=O)(=O)c1ccc([C@@H](O)[C@@H](CF)NC(=O)C(Cl)Cl)cc1
outcome [1]: inactive | outcome [2]: inactive

O=C1C=CCCC1
outcome [1]: inactive | outcome [2]: inactive | outcome [4]: inactive

CCC(C)(C)C(=O)O
outcome [1]: inactive | outcome [3]: inactive | outcome [4]: inactive | outcome [5]: inactive

Nc1nc2c(ncn2CCC(CO)CO)c(=O)[nH]1
outcome [1]: inactive | outcome [3]: inactive | outcome [4]: inactive

CC(=O)N(CC(C)C(=O)O)c1c(I)cc(I)c(N)c1I (stereo not drawn)
outcome [1]: inactive | outcome [3]: inactive | outcome [2]: inactive | outcome [5]: inactive

O=C(CCCCCCCCC#CI)Oc1ccccc1
outcome [1]: inactive | outcome [3]: inactive | outcome [5]: inactive | outcome [6]: inactive | outcome [7]: inactive | outcome [8]: inactive | outcome [9]: inactive | outcome [10]: inactive

Nc1c(NC/C=C\COc2cc(CN3CCCCC3)ccn2)c(=O)c1=O
outcome [1]: inactive | outcome [2]: inactive

CCOC(=O)NCCC[Si](OCC)(OCC)OCC
outcome [1]: inactive | outcome [3]: inactive | outcome [4]: inactive

CCC(O)C(C)(C)C (stereo not drawn)
outcome [1]: inactive | outcome [2]: inactive | outcome [4]: inactive | outcome [5]: inactive

O=C1c2ccccc2CN2C(=O)c3ccccc3CN12
outcome [1]: inactive | outcome [3]: inactive | outcome [2]: inactive | outcome [5]: inactive

O=C1NC2CCCCN2C12CCN(CCCN1c3ccccc3CCc3ccc(Cl)cc31)CC2 (stereo not drawn)
AC50 [1]: 37.5 µM (active) | AC50 [3]: 43 µM (active) | outcome [5]: inactive

CC(C)=CCC/C(C)=C/CC/C(C)=C/CCC(=O)OC/C=C(\C)CCC=C(C)C
outcome [1]: inactive | outcome [3]: inactive | outcome [5]: inactive

CCOC(=O)O[C@]1(C(=O)COC(=O)CC)CC[C@H]2[C@@H]3CCC4=CC(=O)C=C[C@]4(C)[C@H]3[C@@H](O)C[C@@]21C
outcome [1]: inactive | outcome [2]: inactive | outcome [4]: inactive | outcome [5]: inactive

CCCNCC(O)COc1ccccc1C(=O)CCc1ccccc1 (stereo not drawn)
outcome [1]: inactive | outcome [3]: inactive | outcome [4]: inactive

COC1[C@@H](O[C@@H]2O[C@H](C)[C@@H](O[C@H]3C[C@@](C)(O)[C@H](OC(=O)CC(C)C)[C@H](C)O3)[C@H](N(C)C)[C@H]2O)[C@@H](CC=O)C[C@@H](C)[C@@H](O)/C=C/C=C/C[C@@H](C)OC(=O)C[C@H]1OC(C)=O (stereo partly drawn)
outcome [11]: inactive | outcome [12]: inactive | outcome [13]: inactive | outcome [3]: inactive

Nc1ccc(S(=O)(=O)O)cc1
outcome [11]: inactive | outcome [12]: inactive | outcome [13]: inactive

COc1cc2c(cc1O)CCN[C@]21CS[C@@H]2c3c(OC(C)=O)c(C)c4c(c3[C@H](COC1=O)N1[C@@H]2[C@H]2c3c(cc(C)c(OC)c3O)C[C@@H]([C@@H]1O)N2C)OCO4
AC50 [11]: 0.00174 µM (active) | outcome [11]: inactive

CCCCCCCCCC#N
outcome [1]: inactive | outcome [2]: inactive | outcome [5]: inactive

COC(=O)CCCCC(=O)O
outcome [11]: inactive | outcome [12]: inactive | outcome [13]: inactive

CC(C)[C@@H](C)/C=C/[C@@H](C)[C@H]1CC[C@H]2/C(=C/C=C3\C[C@@H](O)CC[C@@H]3C)CCC[C@]12C
outcome [11]: inactive | outcome [12]: inactive | outcome [13]: inactive | outcome [3]: inactive

Clc1ccnc(Cl)n1
outcome [11]: inactive | outcome [12]: inactive

CCCC(=O)Nc1c(I)cc(I)c(CC(CC)C(=O)O)c1I (stereo not drawn)
outcome [11]: inactive

Nc1cc(C(=O)O)ccc1Cl
outcome [11]: inactive | outcome [12]: inactive

O=[N+]([O-])c1ccc(F)c(Cl)c1
outcome [11]: inactive | outcome [12]: inactive

NS(=O)(=O)c1cc(C(=O)O)cc(N2CCCC2)c1Oc1ccccc1
outcome [1]: inactive | outcome [4]: inactive | outcome [5]: inactive

CSSc1ccoc1C
outcome [11]: inactive | outcome [12]: inactive | AC50 [13]: 40.4 µM (active)

OC(CN1CCCCC1)c1cc(-c2ccccc2)on1 (stereo not drawn)
outcome [1]: inactive | outcome [5]: inactive

CC(NN)c1ccccc1 (stereo not drawn)
outcome [1]: inactive | outcome [4]: inactive | outcome [5]: inactive
